Compound activity from PubChem.
Pf growth 96h: Primary qHTS for delayed death inhibitors of the malarial parasite plastid, 96 hour incubation; P. falciparum luciferase reporter growth, 96 h; Potency, µM (top dose mostly 28.7 µM), without a hit: at the top dose activity change, negative = inhibition, most hits filed as inhibitors; hit rate 6.9% among 320,000; active = well fitted inhibition curve with a large enough effect; inconclusive = small, poorly fitted or top-dose-only effect, or another doubt; inactive = no such curve, though single readings can be large or run the other way; also: potency is read from the fitted curve at half-maximal effect; % is scaled to controls: 0 for no effect and ±100 for the full control effect
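Plates of compound plus infected erythrocytes (2% hematocrit, 0.05% parasitemia final) incubate 96 hours, 37 C, 5% CO2. Detection reagent added; reduced luminescence from the parasites' luciferase reporter flags inhibition.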
NS1 function inh: qHTS Assay for Inhibitors of Influenza NS1 Protein Function | Potency, µM (highest dose often 46.1 µM), for the others: at the top dose activity, positive = more growth | hit rate 0.4% among 270,000; also: potency is read from the fitted curve at half-maximal effect; actives are rising curves; nearly all actives have a fitted effect of over 50% in size
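Growth recovery, yeast-based: influenza A NS1 expressed in S. cerevisiae causes slow growth, and suppressors are detected by OD600. The parent strain without NS1 is used as positive control.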
CHX counter: Cycloheximide Counterscreen for Small Molecule Inhibitors of Shiga Toxin; max response, %; hit rate 12% among 300,000; cell reporter, cycloheximide protein synthesis inhibition counterscreen; in the data active = max response mostly above about 13%, no sharp cut-off; inactive = mostly below about 14%; also: read at 38.3 µM for the half of the compounds with a filed dose; 0% is about no effect
SARS PLpro yeast: qHTS of Yeast-based Assay for SARS-CoV PLP; AID 485353, 2010; S. cerevisiae expressing SARS-CoV PLpro, growth rescue; hit rate 0.19% among 330,000; Potency, µM (highest dose often 32.9 µM), without a hit: at the highest dose activity, positive = growth rescue, usual class: activators; also: potency is read from the fitted curve at half-maximal effect; 0% is about no effect; nearly all actives have a fitted effect of over 55% in size
Pf growth 48h: Primary qHTS for delayed death inhibitors of the malarial parasite plastid, 48 hour incubation | hit rate 5.9% among 310,000 | Potency, µM (doses to about 28.7 µM), inactives show at the top dose activity change, negative = inhibition, hits mostly inhibitors | AID 504832, 2011 | P. falciparum luciferase growth in erythrocytes, 48 h; active = well fitted inhibition curve with a large enough effect; inconclusive = small, poorly fitted or top-dose-only effect, or another doubt; inactive = no such curve, though single readings can be large or run the other way; also: potency is read from the fitted curve at half-maximal effect; % is scaled to controls: 0 for no effect and ±100 for the full control effect
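Read-out is firefly luciferase luminescence from an integrated reporter in P. falciparum, so falling signal marks reduced parasite growth. Infected erythrocytes were at 2% hematocrit and 0.1% parasitemia (final) in Albumax-supplemented RPMI 1640.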
Shiga toxin inh: A qHTS for Small Molecule Inhibitors of Shiga Toxin; Vero cells, Shiga toxin protein synthesis inhibition reporter; inhibition, % at 38.7 µM; hit rate 9.2% among 290,000; AID 2315, 2010; in the data active = inhibition mostly above about 28%, no sharp cut-off; inactive = mostly below about 43%; also: 0% is about no effect
Active calls of the source: *; u = inconclusive; x = not tested or not shown; [ ] = dose if it differs, or a comment. Most compounds without a hit are left out; they make up all but 21% or so of the library. Unless noted, calls follow the shape of the full dose curve.

SMILES | Pf growth 96h | NS1 function inh | CHX counter | SARS PLpro yeast | Pf growth 48h | Shiga toxin inh
O=C(CN1CCCCC1)Nc1ccc(N2CCCCCC2)cc1 | 24% | 0% | 17* | 0% | u | 44
Cn1c(=O)[nH]c(=O)c2c1nc([N+](=O)[O-])n2Cc1ccccc1 | 13µM* | -5% | 2 | -2% | 7.4µM* | -11
CCOC(=O)c1sc(=NC(=O)c2ccc(OC(C)C)cc2)n(C)c1C | 0% | x | -6 | -2% | 0% | -8
O=C(c1cccc(S(=O)(=O)N2CCCCC2)c1)N1CCN(Cc2ccccc2)CC1 | u | x | x | 1% | u | x
O=C(Nc1ccc(Br)cc1)Nn1cnnc1 | 1% | -8% | 11* | 0% | 103% | 21
CC(=O)N1CC(C)Sc2ccc(S(=O)(=O)NCCc3ccccc3)cc21 (stereo not given) | u | 0% | 32* | 2% | 38% | 56*
CC(C)C(=O)Cc1ccc2ccccc2n1 | x | 3% | x | x | x | x
Cc1ccc(C)c(NC(=S)NNC(=O)c2ccco2)c1 | 7%[5.75 µM] | 4% | 18 | 3% | 18% | 16
CCC1CCCCN1C(=O)/C=C/c1ccc2c(c1)OCO2 (stereo not given) | u | -6% | 9.8* | 3% | 5% | 38
O=C(O)CCCC(=O)Nc1nc(-c2ccccc2)cs1 | 2% | -3% | -3 | -2% | 13% | -10
O=C(CSc1ccc(Cl)cc1)N/N=C/c1ccc([N+](=O)[O-])o1 | u | -51% | 14* | 4% | u | 19
Cc1ccc(SCC(=O)NCCc2ccc(F)cc2)cc1 | 3% | -7% | -2 | -4% | 14% | 15
COC(=O)c1ccc(COC(=O)CCS(=O)(=O)c2ccc(C)cc2)cc1 | 11% | x | 3 | 0% | 13% | 11
CC1(C)CCC[C@@](C)([C@H]2CC[C@]3(C)[C@@H]2[C@H](O)C[C@@H]2[C@@]4(C)CC[C@H](O)C(C)(C)[C@@H]4[C@@H](O)C[C@]23C)O1 | x | x | -1 | x | x | -10
COc1ccc(C)cc1NC(=O)c1nnn(Cc2cccc(C(F)(F)F)c2)c1N | 13µM* | x | 0 | -7% | -2% | 6
O=c1c2ccccc2nc(SCc2ccccc2F)n1C1CCCC1 | -10% | 1% | -3 | -12% | 12% | -1
CC(C)OCCCNC(=S)NNC(=O)c1ccc(Cl)c(Cl)c1 | -16% | 1% | 29* | 0% | 46% | 66*
CCOc1ncccc1C(=O)Nc1nc(SC)ns1 | 132% | x | 28* | 0% | 56% | 66*
CC1CCN(c2ccc(NC(=S)NC(=O)c3ccc(-c4cccc([N+](=O)[O-])c4)o3)cc2)CC1 | x | -3% | -1 | -6% | 4.7µM* | 13
CC(C)NC(=S)NC(=O)c1ccc(Cl)cc1Cl | 50% | 1% | 10 | 7.9µM* | -1% | 2
Cc1ccc(CN2CC(C(=O)Nc3ncccc3C)CC2=O)cc1 (stereo not given) | 43% | 3% | -3 | -2% | -7% | -6
Cc1cc(C)c(NC(=O)CNC(=O)Cc2sc(C)nc2-c2ccc(F)cc2)c(C)c1 | u | x | x | 3% | 13µM* | x
Cc1ccccc1C(=O)Nc1cccc(NC(=O)c2ccccc2[N+](=O)[O-])c1 | -10% | -11% | -2 | -2% | -4% | -4
COc1ccc(OC)c(/C=N/NC(=O)CSc2cc(C)nc3c(OC)cccc23)c1 | 8.3µM* | 0% | -1 | 1% | -10% | -18
COC(=O)C1=C(C)N(Cc2ccccc2)C(=NCCc2cccnc2)N[C@H]1c1ccc(Br)cc1 | 41% | -23% | -9 | 0% | 7.4µM* | -12
SMILES | Pf growth 96h | NS1 function inh | CHX counter | SARS PLpro yeast | Pf growth 48h | Shiga toxin inh
CCOC(=O)N1CCN(C(=O)C2CCCN(S(=O)(=O)c3c(C)cc(C)cc3C)C2)CC1 (stereo not given) | 10µM* | -9% | -4 | 2% | u | -8
COc1ccc(-c2cc3ccc(OCC(N)=O)cc3oc2=O)cc1OC | 24% | 11% | 9 | 8% | 54% | 18
CCOC(=O)c1c(NC(=O)/C=C/C(=O)O)sc(C)c1-c1ccc(C)c(C)c1 | 17% | 0% | 1 | -1% | 9.3µM* | 1
CC(C)(C)NS(=O)(=O)c1ccc(CCC(=O)O)cc1 | -18% | -2% | -2 | -1% | -5% | -6
COc1ccc(NC(=O)C2CC(c3c(F)cccc3Cl)=NO2)cc1 (stereo not given) | 6% | -8% | 18* | -5% | 36% | x
COc1cc(C(=O)Oc2ccc3ccc(O)cc3c2)cc(OC)c1OC | 18% | 20% | 21* | -2% | 5% | 30
COc1ccc(OCC(=O)C2CC2)c(C#N)c1 | 234% | -4% | 27* | 0% | 1.9µM* | 26
CCn1c(SC(C)C(=O)NCC2CCCO2)nc2ccccc21 (stereo not given) | 10% | x | x | -16% | -3% | x
COc1ccc2c(c1)Cc1sc(NC(C)=O)nc1-2 | -10% | -9% | 40* | -6% | 90% | 72*
C=CCN(CC=C)C(=S)NC(=O)c1ccc(-c2ccccc2)cc1 | 7.4µM* | -51% | 11 | -17% | x | -5
Clc1ccc(CN2CCSCC2)c(Cl)c1 | 2% | 0% | 1 | -1% | 6% | -10
COc1cccc(NC(=O)N2C3CCCC2CC(NC(=O)C2CC2)C3)c1 (stereo not given) | 1.5µM* | 16% | 7 | 15% | -21% | -12
COc1ccc(CN(Cc2cccn2C)S(=O)(=O)c2ccc(F)cc2)cc1 | u | 0% | 3 | -1% | u | -4
CCSC[C@H](NC(=O)[C@H](C)NC(=O)[C@@H](N)Cc1ccc(O)cc1)C(=O)N[C@@H](CC(=O)O)C(=O)N[C@H](C(=O)N[C@@H](C)C(=O)N[C@H](C(=O)N[C@@H](CSCC)C(=O)N[C@H](C(=O)N[C@H](C(=O)N[C@@H](Cc1cnc[nH]1)C(=O)N[C@@H](CCCNC(=N)N)C(=O)N[C@@H](CC(C)C)C(=O)N[C@@H](C)C(=O)NCC(=O)N[C@@H](CC(C)C)C(=O)N[C@@H](CC(C)C)C(=O)N[C@@H](CO)C(=O)N[C@@H](CCCNC(=N)N)C(=O)N[C@@H](CO)C(=O)NCC(=O)NCC(=O)N[C@H](C(=O)N[C@H](C(=O)N[C@@H](CCCCN)C(=O)N[C@@H](CC(N)=O)C(=O)N[C@@H](CC(N)=O)C(=O)N[C@@H](Cc1ccccc1)C(=O)N[C@H](C(=O)N1CCC[C@H]1C(=O)N[C@H](C(=O)N[C@@H](CC(N)=O)C(=O)N[C@H](C(=O)NCC(=O)N[C@@H](CO)C(=O)N[C@@H](CCCCN)C(=O)N[C@@H](C)C(=O)N[C@@H](Cc1ccccc1)C(N)=O)C(C)C)[C@@H](C)O)C(C)C)C(C)C)C(C)C)[C@@H](C)O)C(C)C)[C@@H](C)O)[C@@H](C)O | x | x | -4 | x | x | 10
C/C(=N/NS(=O)(=O)c1ccccc1)c1c[nH]c2ccccc12 | u | -10% | 3 | 5% | 17% | -11
O=C(NNC(=O)c1cccnc1SCc1cccc([N+](=O)[O-])c1)c1ccc(F)cc1 | 184% | 0% | -1 | -9% | 9% | -11
Cc1cc2nc(C3CCN(Cc4nnnn4Cc4ccccc4)CC3)[nH]c2cc1C | 5.2µM* | -8% | -1 | 3% | u | -16
CCc1ccc(S(=O)(=O)/N=C2\C=C(Nc3ccc(C(=O)O)cc3)C(=O)c3ccccc32)cc1 | 3.7µM* | -2% | -4 | -2% | 2.3µM* | -14
CCOC(=O)c1ccc(-n2c(C)ccc2C)cc1 | 7.4µM* | 8% | 1 | 7% | -23% | 19
Cc1ccc(N2CC(C(=O)Nc3ccc4c(c3)OCCO4)CC2=O)cc1C (stereo not given) | 34% | 0% | 16 | 1% | 47% | 53*
Cc1ccc2c(c1)C1CCCC3C1N2CC(=O)N3Cc1ccccc1 (stereo not given) | 5% | 5% | 15 | 2% | x | -12
COc1ccc(CCN(C)C(=O)c2ccc3c(=O)n4c(nc3c2)CCCCC4)cc1OC | x | x | x | 0% | x | x
O=C(Nc1ccc(Cl)c([N+](=O)[O-])c1)C(Sc1ccccc1)c1ccccc1 (stereo not given) | u | -32% | 6 | -83% | 13µM* | -17
O=C1CC(c2ccccc2)CC(O)=C1C=NC1CCCCC1 (stereo not given) | u | -14% | 1 | 1% | 4% | -24
O=C(NC1CCCCC1)c1cc([N+](=O)[O-])[nH]n1 | 13% | u | 7 | -5% | 16% | 31
COC(=O)Cn1c(=O)c2c(nc3n2CCCN3CCc2ccc(OC)c(OC)c2)n(C)c1=O | u | 2% | -1 | 0% | u | -3
